PubChem BioAssay (Tox21)
Results filed as inconclusive are left out. Activity calls are given as the source filed them. Unless noted, the call rests on the fitted dose curve; in most records, active means well fitted curve in the direction sought with a large enough effect in the repeat runs; inconclusive means weak or mixed curves; inactive means no such curve, though single readings can be large; an effect the other way counts as inactive or inconclusive.

Key:
[1] = qHTS assay to identify small molecule agonists of the estrogen related receptor (ERR) signaling pathway from Tox21 library (AID 1224849; calls by dose curve; further: nearly all actives have a fitted effect of over 15% in size)
Summary of the method: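 Reporter cells (ERR, NTP source) treated with Tox21 10K compounds 18 h, 37 C. Readout: ONE-Glo luminescence, 30 min RT.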

[2] = qHTS RealTime-Glo MT Cell Viability Assay in HepG2 cells - 24 hour (AID 1224867); further: nearly all actives have a fitted effect of over 50% in size
Summary of the method: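 Cells + NanoLuc/prosubstrate dispensed (600 cells/well) → 5 h at 37 C/5% CO2 → compounds in DMSO transferred → 40 h incubation at 37 C, luminescence read at 0, 8, 16, 24, 32, 40 h.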

[3] = qHTS RealTime-Glo MT Cell Viability Assay in HEK293 cells - 32 hour (AID 1224868); further: top concentration of the series differs between compounds; nearly all actives have a fitted effect of over 50% in size
Summary of the method: (§1)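 Tox21 10K qHTS, HEK293, 600 cells/well, RealTime-Glo reagent co-dispensed with cells; 5 h preincubation, compound by pintool, 37 C, luminescence at 0–40 h.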

[4] = A CellTox Green Cytotoxicity Assay to monitor cytotoxicity in HEK293 cells - 0 hour (AID 1224869); further: nearly all actives have a fitted effect of over 50% in size
Summary of the method: (§2)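 Homogeneous no-lysis format: HEK293 cell suspension mixed with CellTox Green reagent, seeded, incubated 5 h at 37 C/5% CO2, then dosed by pintool with compound in DMSO.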

[5] = qHTS RealTime-Glo MT Cell Viability Assay in HepG2 cells - 40 hour (AID 1224870); further: nearly all actives have a fitted effect of over 50% in size
Summary of the method: (§3)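 HepG2 cells mixed with RealTime-Glo MT reagents (NanoLuc plus cell-permeant prosubstrate) were seeded at 600 cells/well, incubated 5 h at 37 C/5% CO2, then pinned with compounds in DMSO; nonlytic luminescence tracked viability during 40 h treatment.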

[6] = A CellTox Green Cytotoxicity Assay to monitor cytotoxicity in HEK293 cells - 40 hour (AID 1224871); further: nearly all actives have a fitted effect of over 45% in size
Summary of the method: as §2

[7] = qHTS RealTime-Glo MT Cell Viability Assay in HEK293 cells - 16 hour (AID 1224872)
Summary of the method: as §1

[8] = qHTS RealTime-Glo MT Cell Viability Assay in HepG2 cells - 8 hour (AID 1224873); further: nearly all actives have a fitted effect of over 55% in size
Summary of the method: as §3

[9] = qHTS RealTime-Glo MT Cell Viability Assay in HEK293 cells - 40 hour (AID 1224874); conditions: RealTime-Glo luminescence; max response: hits give low values; further: nearly all actives have a fitted effect of over 50% in size
Summary of the method: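 Measured as luminescence from the same continuously cultured HEK293 wells at successive time points (0, 8, 16, 24, 32, 40 h) after compound addition. Reagent present from seeding; dosing at 5 h; incubation 37 C.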

[10] = A CellTox Green Cytotoxicity Assay to monitor cytotoxicity in HEK293 cells - 24 hour (AID 1224875); further: series mostly up to about 77 µM; nearly all actives have a fitted effect of over 45% in size
Summary of the method: as §2
On the % scale 0 is the no-effect control and ±100 the full control effect.

Cc1ccccc1C(=O)N1CC/C(=N\OS(=O)(=O)O)c2ccc(Cl)cc21
inactive: outcome [1] | outcome [2] | Potency [3] | Potency [4] | outcome [5] | Potency [6] | Potency [7] | outcome [8] | max response [9] -2.43%

NC(=O)NC(=O)Cc1ccccc1
inactive: outcome [1] | outcome [2] | Potency [3] | Potency [4] | outcome [5] | Potency [6] | Potency [7] | outcome [8] | max response [9] 3.75% | Potency [10]

C1=CCC(c2ccccc2)CC1 (configuration not stated)
inactive: outcome [1] | outcome [2] | Potency [3] | Potency [4] | outcome [5] | Potency [6] | Potency [7] | outcome [8] | max response [9] 4.33%

C=CCOC(=O)c1ccc(C(=O)OCC=C)c(C(=O)OCC=C)c1
inactive: outcome [1] | outcome [2] | Potency [3] | Potency [4] | outcome [5] | Potency [6] | Potency [7] | outcome [8] | max response [9] 4.3% | Potency [10]

CCCCCN(CCCOC)C(=O)C(CCC(=O)O)NC(=O)c1ccc(Cl)c(Cl)c1 (configuration not stated)
inactive: outcome [1] | outcome [2] | Potency [3] | Potency [4] | outcome [5] | Potency [6] | Potency [7] | outcome [8] | max response [9] -0.0123% | Potency [10]

c1ccccc1
inactive: outcome [1] | outcome [2] | Potency [3] | Potency [4] | outcome [5] | Potency [6] | Potency [7] | outcome [8] | max response [9] -3.11% | Potency [10]

CCS(=O)(=O)CCn1c([N+](=O)[O-])cnc1C
inactive: outcome [1] | outcome [2] | Potency [3] | Potency [4] | outcome [5] | Potency [6] | Potency [7] | outcome [8] | max response [9] -0.732%

Nc1ccc(C(=O)OCC(O)CO)cc1 (configuration not stated)
inactive: outcome [1] | outcome [2] | Potency [3] | Potency [4] | outcome [5] | Potency [6] | Potency [7] | outcome [8] | max response [9] 2.88% | Potency [10]

CCCCCCCCCCC
inactive: outcome [1] | outcome [2] | Potency [3] | Potency [4] | outcome [5] | Potency [6] | Potency [7] | outcome [8] | max response [9] -0.764% | Potency [10]

O=CN1CCOCC1
inactive: outcome [1] | outcome [2] | Potency [3] | Potency [4] | outcome [5] | Potency [6] | Potency [7] | outcome [8] | max response [9] 10.7%

CCCOC(=O)CCCCC(=O)OCCC
inactive: outcome [1] | outcome [2] | Potency [3] | Potency [4] | outcome [5] | Potency [6] | Potency [7] | outcome [8] | max response [9] -4.84% | Potency [10]

CC(=O)c1ccc2c(c1)CCCC2
inactive: outcome [1] | outcome [2] | Potency [3] | Potency [4] | outcome [5] | Potency [6] | Potency [7] | outcome [8] | max response [9] -1.61% | Potency [10]

NC(=O)NNC(N)=O
inactive: outcome [1] | outcome [2] | Potency [3] | Potency [4] | outcome [5] | Potency [6] | Potency [7] | outcome [8] | max response [9] 19.6% | Potency [10]

Nc1ccc(/C=C/c2ccc(N)cc2S(=O)(=O)O)c(S(=O)(=O)O)c1
inactive: activity change, positive = activation [1] 2.43% [at 0.349 µM] | activity change, negative = cytotoxicity [2] 2.78% [at 0.29 µM] | activity change, negative = cytotoxic [3] 0.295% [at 0.29 µM] | cytotoxicity [4] 5.28% [at 0.29 µM] | activity change, negative = cytotoxic [5] 0.506% [at 0.29 µM] | cytotoxicity increase [6] -0.161% [at 0.29 µM] | activity change, negative = cytotoxicity [7] 2.56% [at 0.29 µM] | viability change, negative = cytotoxic [8] 5.84% [at 0.29 µM] | max response [9] 2.9%

CCCCCCCCOC(C)=O
inactive: outcome [1] | outcome [2] | Potency [3] | Potency [4] | outcome [5] | Potency [6] | Potency [7] | outcome [8] | max response [9] 7.81% | Potency [10]

C[C@@H]1C[C@H]2[C@@H]3C[C@H](F)C4=CC(=O)C=C[C@]4(C)[C@@]3(F)[C@@H](O)C[C@]2(C)[C@@]1(O)C(=O)CO
inactive: outcome [1] | outcome [2] | Potency [3] | Potency [4] | outcome [5] | Potency [6] | Potency [7] | outcome [8] | max response [9] -1.4% | Potency [10]

NS(=O)(=O)c1ccccc1OC(F)(F)F
inactive: outcome [1] | outcome [2] | Potency [3] | Potency [4] | outcome [5] | Potency [6] | Potency [7] | outcome [8] | max response [9] 6.21% | Potency [10]

O=S(=O)(O)c1cc(O)ccc1O
inactive: outcome [1] | outcome [2] | Potency [3] | Potency [4] | outcome [5] | Potency [6] | Potency [7] | outcome [8]

CCC(C)(CCC(C)C)C(=O)[O-].CCC(C)(CCC(C)C)C(=O)[O-].[Zn+2] (configuration not stated)
inactive: outcome [1] | outcome [2] | Potency [3] | Potency [4] | outcome [5] | Potency [6] | Potency [7] | outcome [8] | max response [9] 0.868% | Potency [10]

FC(F)(F)c1ccc(Cl)cc1Cl
inactive: outcome [1] | outcome [2] | Potency [3] | Potency [4] | outcome [5] | Potency [6] | Potency [7] | outcome [8] | max response [9] 6.78%

CCCCCCCCCCCCCCCCI
inactive: activity change, positive = activation [1] 2.23% [at 19 µM] | activity change, negative = cytotoxicity [2] -1.23% [at 15.8 µM] | activity change, negative = cytotoxic [3] -10.5% [at 15.8 µM] | cytotoxicity [4] 0.206% [at 15.8 µM] | activity change, negative = cytotoxic [5] 17.3% [at 15.8 µM] | cytotoxicity increase [6] -8.08% [at 15.8 µM] | activity change, negative = cytotoxicity [7] -6.59% [at 15.8 µM] | viability change, negative = cytotoxic [8] -19.7% [at 15.8 µM] | max response [9] -10.6% | activity change [10] -5.96% [at 15.8 µM, hits give high values]

CC(C)SCc1ccco1
inactive: outcome [1] | outcome [2] | Potency [3] | Potency [4] | outcome [5] | Potency [6] | Potency [7] | outcome [8] | max response [9] 4.71% | Potency [10]
